GPR151 activ: human GPR151 activation; Q8TDV0; PathHunter beta-arrestin GPR151 cells, luminescence; activation, % at 11.2 µM; 650,000 tested, 1% active; in the data active = activation above about 4.9%
MITF primary: human MITF inhibition, primary screen | O75030 | AlphaScreen MITF homodimerization, bead proximity signal | inhibition, % at 2.6 µM | 650,000 tested, 0.91% active | AID 1259374; in the data active = inhibition above about 50%
TEAD-YAP inh: TEAD-YAP interaction inhibition. HEK-TIYL cells, TEAD-Gal4/YAP UAS-luciferase luminescence. inhibition, % at 9.12 µM. 640,000 tested, 1.4% active; in the data active = inhibition above about 32%
FBW7 activator: activators of human E3 ligase FBW7; Q969H0; AlphaScreen FBW7–phospho-cyclin E peptide binding, activator screen; normalized activity (activation), % at 26.1 µM; 650,000 tested, 0.13% active; AID 1259310; in the data active = normalized activity above about 1.9%;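 also: purified mutant Fbw7 with reduced substrate affinity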
A number is an active result; n = inactive. This is a sample that favours compounds with a hit; in the whole collection about 3.5% have one here.

SMILES	GPR151 activ	MITF primary	TEAD-YAP inh	FBW7 activator
Cc1ccc(C(=O)O/N=C(\N)c2ccccc2)c(Cl)c1	n	n	74.5	n
Cn1nc(-c2cccnc2)nc2c(=O)n(C)c(=O)nc1-2	n	n	96.7	n
COc1ccc(S(=O)(=O)N2c3ccc(F)cc3CCC2C)cc1 (stereo not given)	n	n	56	n
COc1ccc(-c2c(C#N)c(N)nc3sc(C(=O)Nc4ccc(Br)cc4)c(N)c23)cc1	n	n	n	n
CC(C)(C)c1ccc(NC(=O)c2scc3c2CCCC3)cc1	n	n	33	n
CN1CCN(c2ccc(-c3nc(NCCCN4CCCC4=O)c4ncn(-c5ccsc5)c4n3)cc2)CC1	n	n	35	n
CC(C)CCNC(=O)CN(C(=O)c1snc(C(N)=O)c1N)c1ccccc1F	n	n	n	2.1
CCOc1cccc(NC(=O)c2ccccc2OC)c1	n	n	n	n
COc1ccc(C(=O)Cn2ccsc2=N)cc1	n	n	n	n
O=[N+]([O-])c1ccc(NC2CCCCC2)nc1	n	n	n	n
CC(Sc1nnc(NCc2ccccc2)s1)C(=O)Nc1ccccc1 (stereo not given)	n	n	n	n
COc1ccc(CNc2nc3ccc(-c4ccncc4)cc3s2)cc1	n	n	n	60
CCc1c(C)sc2ncn(C3CCN(C(=O)C4CCCC(OC)C4)CC3)c(=O)c12 (stereo not given)	n	n	42	n
Cc1cc(Br)c(S(=O)(=O)N2CCC(C)CC2)cc1C	n	n	n	2.1
COc1cccc(C(=O)Nn2c(-c3cccc(OC)c3)nc3ccccc3c2=O)c1	n	n	n	n
Cc1ccc(-n2c(O)c(C=Nc3ccc(S(N)(=O)=O)cc3)c3ccccc3c2=O)cc1C	n	n	80	n
COc1ccc(NC(=O)CSc2nc3cc4c(cc3cc2C#N)OCCO4)c(OC)c1	n	n	83	n
CCOC(=O)C1C(=O)CC(O)(c2ccccc2)CC1c1ccc(OC)cc1 (stereo not given)	n	n	n	n
CCc1cccc(CC)c1NC(=O)c1cc(S(=O)(=O)NCCc2ccccc2)ccc1F	n	n	n	n
Cc1ccc(O)c(-c2cc(-c3ccc(Cl)cc3)no2)c1	n	n	n	n
COc1ccc(-n2nnnc2SCc2ccc(Cl)cc2)cc1	n	n	53.0	n
COc1ccc(S(=O)(=O)Nc2ccc(OC)c(OC)c2)cc1Cl	n	n	38	n
CCCN(CCC)S(=O)(=O)c1ccc(C(=O)Nc2cccc(Br)c2)cc1	n	n	n	n
O=C(CN1CC(=O)Nc2ccccc21)Nc1ccc(N2CCCCC2)cc1	n	n	n	n
CC(=O)c1cccc(Nc2nc(-c3ccc(C)cc3)nc3ccccc23)c1	n	n	n	n
SMILES	GPR151 activ	MITF primary	TEAD-YAP inh	FBW7 activator
COc1ccc(/C=C/C(=O)Nc2c3c(nn2-c2ccccc2)CCC3)cc1OC	n	n	n	n
N/C(=N\O)c1ccc(Oc2ccc(Oc3ccc(/C(N)=N/O)cc3)cc2)cc1	n	n	84	n
O=C(Cc1ccccc1)NC(c1ccco1)c1ccc2cccnc2c1O (stereo not given)	n	n	n	n
CC(=O)c1cccc(Nc2nc(-c3ccc(C(C)(C)C)cc3)nc3ccccc23)c1	n	n	58.9	n
Cc1cc(C)n(Cc2cccc(C(=O)N/N=C/c3ccc(O)cc3O)c2)n1	n	n	n	n
COc1cc2nc(Nc3cnccn3)nc(Nc3cc(OC)c(OC)c(OC)c3)c2cc1OC	n	n	33	n
CCCOc1ccc(/C=C2/C(=O)ON=C2C)cc1OCC	n	n	n	n
O=C(CN1CCOCC1)NNc1nc(-c2ccccc2)c2cc(Cl)ccc2n1	n	n	n	n
COC(=O)C1Sc2[nH]c(=O)sc2C(c2cccc([N+](=O)[O-])c2)C1C(=O)OC (stereo not given)	n	n	n	n
N#Cc1cc2cc3c(cc2nc1SCC(=O)NCCc1ccccc1)OCCO3	n	n	34	n
CCNC(=O)N1CCN(Cc2nc3ccccc3[nH]2)CC1	n	n	n	n
O=C(NC(=S)NC1CCS(=O)(=O)C1)c1ccccc1Br (stereo not given)	n	n	n	n
COc1cc(S(=O)(=O)NCc2cccnc2)ccc1Cl	n	n	n	n
COc1cccc(C(=O)/C=C/Nc2ccc([N+](=O)[O-])cc2OC)c1	n	n	35	n
NS(=O)(=O)c1ccc2c(c1)C1C=CCC1C(C(=O)O)N2 (stereo not given)	n	72	n	n
CCOc1ccc(CCNS(=O)(=O)c2cc(-c3nnc(N4CCCCC4)c4ccccc34)ccc2C)cc1OCC	n	n	n	n
CC1=Nc2cc(C(=O)NCCCOC(C)C)ccc2Sc2ccccc21	n	n	38	n

From PubChem
